Screens: PubChem, several laboratories
LGR2 inh = inhibitors of bursicon-induced Drosophila LGR2 receptor cAMP signaling; AID 720647; HEK293 LGR2, CRE-luciferase, bursicon-stimulated, 4 h; inhibition, % at 9.99 µM; hit rate 0.35% among 380,000;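 active = drop in luminescence signal, shown as inhibition above about 50% in the replicate tests, limit read from the data, passing the limit was not always enough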;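 note: agonist challenge used bursicon conditioned medium at about half maximal strength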
KKLEB cytotox = CF airway cell cytotoxicity counter-screen; AID 602141; hit rate 0.36% among 360,000; KKLEB CF airway cells viability, ATPlite luminescence, overnight; active compounds read low; cells stimulated with P. aeruginosa culture filtrate; activity change (cytotoxicity), % at 5 µM;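 active = corrected activity change at or below -50% at 5 µM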
CF NFkB inh = inhibitors of cystic fibrosis induced NF-kB | KKLEB NF-kB-GFP reporter, PAF-induced, GFP fluorescence overnight | inhibition, % at 5 µM | hit rate 0.86% among 360,000;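 active = at least 50% inhibition at 5 µM, scaled per plate between neutral and stimulator controls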;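 note: PAF is a Pseudomonas aeruginosa culture filtrate used as stimulus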
HSP90 inh = inhibitors of HSP90 luciferase refolding in rabbit reticulocyte lysate | luciferase refolding luminescence, 3 h | inhibition, % at 5.6 µM | hit rate 0.91% among 290,000 | AID 1789;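 active = inhibition above the screen-wide mean plus 3 SD, computed separately per campaign, cut at about 16% in these data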;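 note: inhibitors lower the luminescence because luciferase stays unfolded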
Peg3 prom inh = Peg3 promoter activity inhibition | HeLa PEG-Prom luciferase reporter, luminescence, overnight | inhibition, % at 20 µM | hit rate 1.7% among 360,000 | AID 588405;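 active = inhibition of at least 50% at 20 µM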
Mdm2-MdmX inh = human Mdm2/MdmX binding inhibition | SaOS-2 split-luciferase Mdm2/MdmX complementation, luminescence | inhibition, % at 8 µM | hit rate 3% among 330,000;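 active = inhibition of at least 50% at 8 µM in the primary screen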
Target sequence (O15151 whole entry, looked up): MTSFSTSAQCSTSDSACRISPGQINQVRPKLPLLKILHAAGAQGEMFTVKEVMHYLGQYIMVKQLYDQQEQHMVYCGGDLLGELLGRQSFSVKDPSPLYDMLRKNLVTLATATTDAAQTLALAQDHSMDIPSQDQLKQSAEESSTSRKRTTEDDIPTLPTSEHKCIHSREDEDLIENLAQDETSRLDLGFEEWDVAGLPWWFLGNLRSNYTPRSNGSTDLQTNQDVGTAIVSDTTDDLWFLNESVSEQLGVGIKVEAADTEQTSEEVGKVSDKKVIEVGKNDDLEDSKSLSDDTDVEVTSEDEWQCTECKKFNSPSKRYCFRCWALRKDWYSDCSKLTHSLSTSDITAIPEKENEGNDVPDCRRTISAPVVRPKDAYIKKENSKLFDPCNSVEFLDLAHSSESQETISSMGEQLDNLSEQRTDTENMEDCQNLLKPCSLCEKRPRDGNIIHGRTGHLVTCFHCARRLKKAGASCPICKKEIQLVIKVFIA
Target sequence (Q00987 whole entry, looked up): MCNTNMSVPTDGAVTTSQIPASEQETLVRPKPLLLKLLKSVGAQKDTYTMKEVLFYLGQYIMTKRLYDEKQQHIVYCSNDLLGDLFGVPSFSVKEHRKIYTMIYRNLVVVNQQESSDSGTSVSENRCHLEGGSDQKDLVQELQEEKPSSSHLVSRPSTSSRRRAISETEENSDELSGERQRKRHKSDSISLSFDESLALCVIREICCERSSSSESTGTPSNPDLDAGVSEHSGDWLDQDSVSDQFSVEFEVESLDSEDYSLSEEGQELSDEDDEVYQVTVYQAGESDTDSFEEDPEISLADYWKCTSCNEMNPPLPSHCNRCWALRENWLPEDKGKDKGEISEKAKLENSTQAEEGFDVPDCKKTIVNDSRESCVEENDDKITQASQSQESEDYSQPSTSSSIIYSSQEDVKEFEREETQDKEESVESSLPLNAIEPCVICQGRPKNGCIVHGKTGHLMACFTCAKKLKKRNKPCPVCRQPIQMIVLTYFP
Mdm2-MdmX conf = confirmation of human Mdm2/MdmX interaction inhibitors; shares compounds with Mdm2-MdmX inh; Mdm2-MdmX binding, luminescent assay; inhibition, % at 8 µM; hit rate 55% among 10,000; AID 489028; in the data active = inhibition above about 40%
FLuc counter = full-length luciferase inhibition in Mdm2/MdmX counter-screen. inhibition, % at 8 µM. SaOS-2 full-length luciferase counterscreen, luminescence. AID 504607. hit rate 77% among 6,200. shares compounds with Mdm2-MdmX inh;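 active = mean inhibition at 8 µM reaching about 37%, which flags the compound as non-specific, limit read from the data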;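 note: p53-null SaOS-2 cells with luciferase driven by a doxycycline-inducible promoter; compound on cells about two nights before reading with doxycycline added after day one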
A number is an active result; 0 = inactive; - = no result shown. Shown are actives, neighbours in structure and some others; about 3.6% of the full set was active somewhere.

SMILES	LGR2 inh	KKLEB cytotox	CF NFkB inh	HSP90 inh	Peg3 prom inh	Mdm2-MdmX inh	Mdm2-MdmX conf	FLuc counter
CC=Cc1ccc2n(c1=O)C[C@@H]1[C@@H](CO)[C@H](C(=O)N[C@H](C)c3ccccc3)[C@H]2N1Cc1ccccc1 (mixture of isomers)	0	-	-	-	-	-	-	-
COc1ccc(C(=O)Nc2ccc3c(c2)C(=O)N(C)C[C@H](OC)[C@@H](C)CN(C(C)=O)[C@@H](C)CO3)cc1	0	-	-	-	-	-	-	-
O=C1C(c2ccccc2)=[N+]([O-])c2ccccc21	0	0	0	-	88.1	92.9	0	-
Cc1nc(SCC(=O)Nc2cc(C)on2)c2c(=O)n(C)c(=O)n(C)c2n1	-	0	0	0	0	0	-	-
O=C(C[C@H]1C=C[C@H](NS(=O)(=O)c2ccc(F)cc2)[C@@H](CO)O1)NC1CCCCC1	0	-	-	-	-	-	-	-
Cc1ccc(Cn2c(=N)n(CC(=O)c3ccc([N+](=O)[O-])cc3)c3ccccc32)cc1	0	-61.3	0	0	102.5	98.3	0	-
CN(c1cccnc1)c1ncnc2[nH]ncc12	0	0	0	0	0	0	-	-
CC(C)(C)C(=O)O/N=C(\N)c1ccc(Oc2cc(Cl)cc(Cl)c2)c([N+](=O)[O-])c1	-	0	0	0	0	60.3	0	-
C/C=C/c1ccc2c(c1)O[C@H](CN(C)C(=O)Nc1ccc(C(F)(F)F)cc1)[C@H](C)CN([C@@H](C)CO)S2(=O)=O	0	-	-	-	-	-	-	-
C[C@H]1CCCCO[C@H](CN(C)C(=O)CCCN(C)C)[C@@H](C)CN([C@@H](C)CO)C(=O)c2cc(NC(=O)c3ccccc3)ccc2O1	0	-	-	-	-	-	-	-
O=C(/C=C/c1ccccc1)NC(NC(=S)Nc1ccc(C(=O)O)cc1)C(Cl)(Cl)Cl (stereo unspecified)	0	0	0	0	0	0	-	-
CCN1C(=O)[C@@H]2[C@@H](c3ccc(-c4ccc(F)cc4)c(OC)c3)N3CCCC[C@@]3(C(=O)OC)[C@@H]2C1=O	0	0	0	-	0	0	-	-
COc1cc(OC)cc(-c2nnc(SCC(=O)N(Cc3ccccc3)C(C)(C)C)o2)c1	-	0	0	0	0	0	-	-
c1ccc2c(NCCCN3CCOCC3)c3ccccc3nc2c1	89.6	-	-	0	-	84.5	79.4	0
CO[C@H]1CN(C)C(=O)c2ccc(NC(=O)C3CC3)cc2OC[C@H](C)N(C(=O)Cc2ccccn2)C[C@@H]1C	0	-	-	-	-	-	-	-
COC(=O)Nc1ccc(S(=O)(=O)N2CCCc3ccccc32)cc1	-	0	0	0	0	54.7	48.8	56.0
Cc1ccc(S(=O)(=O)Nc2ccc3c(c2)C(=O)N([C@@H](C)CO)C[C@H](C)[C@H](CN(C)C(=O)c2ccncc2)OCCCC[C@H](C)O3)cc1	0	-	-	-	-	-	-	-
O=C(N/N=C/c1c(O)ccc2ccccc12)c1ccc(Br)o1	0	0	0	0	0	87	81	54
CO[C@H]1CN(C)C(=O)c2cc(NC(=O)Nc3cccc(Cl)c3)ccc2OC[C@@H](C)NC[C@@H]1C	0	-	-	-	-	-	-	-
Cc1cc(/C=C2/NC(=O)N(c3ccccc3)C2=O)c(C)n1C(C)C	0	0	0	0	0	0	-	-
Cc1ccc(NC(=O)c2nc[nH]c2C(=O)NCCN(CCNC(=O)c2[nH]cnc2C(=O)Nc2ccc(C)cc2)CCNC(=O)c2[nH]cnc2C(=O)Nc2ccc(C)cc2)cc1	0	0	0	-	0	90.4	76.0	38.2
O=C1CC(c2ccco2)Cc2c1cnn2-c1nc2ccccc2s1 (stereo unspecified)	0	0	0	0	0	50	0	-
CCCCn1c(-c2ccc(C(C)(C)C)cc2)nc2cc3[nH]c(=O)c(C(C)C)nc3cc21	-	0	0	0	0	63.7	0	-
C[C@H]1CCCCO[C@H](CN(C)C(=O)Nc2ccc(F)cc2)[C@@H](C)CN([C@@H](C)CO)C(=O)c2cc(NC(=O)C3CCCCC3)ccc2O1	0	-	-	-	-	-	-	-
COc1cc(NC(=O)c2cc(-c3ccc4c(c3)OCO4)on2)cc(OC)c1OC	0	0	0	0	0	60	42	40
SMILES	LGR2 inh	KKLEB cytotox	CF NFkB inh	HSP90 inh	Peg3 prom inh	Mdm2-MdmX inh	Mdm2-MdmX conf	FLuc counter
CCC(=O)N1c2ccccc2C(N(C(C)=O)c2ccccc2)CC1C (stereo unspecified)	-	0	0	0	0	54.2	0	-
COc1cc(-c2nnc(COc3ccc4cc(Br)ccc4c3)o2)cc(OC)c1OC	-	0	0	0	0	60.5	0	-
CCOc1ccc(NC(=O)CN2CCN(CC(=O)Nc3ccc4c(c3)OCCO4)CC2)cc1	-	0	0	0	0	0	-	-
COC(=O)c1c(NC(=O)COC(=O)c2ccc(C)s2)sc2c1CCCCC2	0	0	0	0	0	52	0	-
COc1ccccc1/C=C/C1(C(=O)NC2CCCC2)CC(=O)N1c1ccc(F)cc1 (stereo unspecified)	-	-77	80	0	0	70	89	49
CC1CC(C)CN(Cc2nc(N)nc(Nc3ccc4ccccc4c3)n2)C1 (stereo unspecified)	-	0	0	0	0	62	67	57
O=C(N[C@@H]1CC[C@H](CCNC(=O)C2CCCC2)O[C@H]1CO)c1ccncc1	0	-	-	-	-	-	-	-
CC(C)C(=O)Nc1ccc(C(=O)N/N=C/c2cc(Br)cc(Br)c2O)cc1	0	0	0	0	58	66	0	-
CN(C)C(=O)[C@H]1[C@H](CO)[C@H]2Cn3c(ccc(-c4ccncc4)c3=O)[C@@H]1N2CC1CC1	0	-	-	-	-	-	-	-
Cc1ccccc1OCc1nc2ccccc2c(=O)n1/N=C/c1cn[nH]c1-c1ccc(Br)cc1	0	0	0	0	61.4	69.2	0	-
COc1cc2oc3ccc(C#Cc4ccc(N)cc4)cc3c(=O)c2cc1OC	0	0	0	-	0	-	-	-
CCOc1ccc(C(=O)NC(=S)N(Cc2ccccc2)Cc2ccccc2)cc1	0	0	0	0	0	-	-	-
Cn1c(=O)c2c(SCC(=O)Nc3ccccc3F)nc(-c3ccccc3F)nc2n(C)c1=O	0	0	0	0	0	71	0	61
COc1cccc(/C=N/NC(=O)CN2CC(c3ccccc3)CC2=O)c1O (stereo unspecified)	0	0	0	0	0	52.2	0	-
Cc1ccc(C(=O)O/N=C/c2c(N3CCOCC3)n(C)c3ccccc23)cc1	-	0	0	0	0	51	40	0
CN1Cc2c(N3CCOCC3)nc3sc(C#N)c(N)c3c2CC1(C)C	-	0	0	0	0	0	-	-
Cc1c(Cl)cccc1N/C(SCC(=O)N1CCCCCC1)=C(/C#N)c1nc2ccccc2s1	0	-65	54	0	0	91	66	0
